# DT40 TDP1 CPT: DT40-hTDP1 cell growth loss with CPT | chicken DT40 Tdp1-/-;hTDP1 cells + 20 nM CPT, ATP luminescence, 48 h | Potency, µM (titrated, usually from 46.2 µM), without a hit: at the top dose activity change, negative = growth inhibition, most hits filed as inhibitors | 420,000 compounds, 12% hits; also: % is scaled to controls: 0 for no effect and ±100 for the full control effect; nearly all actives have a fitted effect of over 55% in size
#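 Cell growth measured by CellTiter-Glo luminescence after a minimum 48 h, 37 C compound exposure with 20 nM CPT in Tdp1-knockout DT40 cells stably expressing hTDP1, seeded 400/well; qHTS titration format.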
# DT40 TDP1 no CPT: qHTS for Inhibitors of human tyrosyl-DNA phosphodiesterase 1 (TDP1): qHTS in cells in absence of CPT; AID 686978, 2013; 420,000 compounds, 15% hits; Potency, µM (doses to about 46.2 µM), inactives show at the highest dose activity change, negative = growth inhibition, hits mostly inhibitors; DT40 Tdp1-/- hTDP1 cells, no CPT, ATP luminescence, 48 h; also: % is scaled to controls: 0 for no effect and ±100 for the full control effect; nearly all actives have a fitted effect of over 55% in size
#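 Growth of hTDP1-complemented DT40 Tdp1-knockout cells is measured by ATP luminescence after at least 48 hr compound exposure at 37 °C, with DMSO substituting for the 20 nM CPT used in the parallel screen.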
# TDP1 block: TDP1 (human) enzyme inhibition; recombinant TDP1, AlphaScreen DNA substrate cleavage; 350,000 compounds, 0.28% hits; Q9NUW8; Potency, µM (top dose mostly 130 µM), for the others: top-dose activity change, negative = inhibition, usual class: inhibitors; AID 485290; also: % is scaled to controls: 0 for no effect and ±100 for the full control effect; nearly all actives have a fitted effect of over 40% in size
# Target sequence (Q9NUW8 whole entry, looked up): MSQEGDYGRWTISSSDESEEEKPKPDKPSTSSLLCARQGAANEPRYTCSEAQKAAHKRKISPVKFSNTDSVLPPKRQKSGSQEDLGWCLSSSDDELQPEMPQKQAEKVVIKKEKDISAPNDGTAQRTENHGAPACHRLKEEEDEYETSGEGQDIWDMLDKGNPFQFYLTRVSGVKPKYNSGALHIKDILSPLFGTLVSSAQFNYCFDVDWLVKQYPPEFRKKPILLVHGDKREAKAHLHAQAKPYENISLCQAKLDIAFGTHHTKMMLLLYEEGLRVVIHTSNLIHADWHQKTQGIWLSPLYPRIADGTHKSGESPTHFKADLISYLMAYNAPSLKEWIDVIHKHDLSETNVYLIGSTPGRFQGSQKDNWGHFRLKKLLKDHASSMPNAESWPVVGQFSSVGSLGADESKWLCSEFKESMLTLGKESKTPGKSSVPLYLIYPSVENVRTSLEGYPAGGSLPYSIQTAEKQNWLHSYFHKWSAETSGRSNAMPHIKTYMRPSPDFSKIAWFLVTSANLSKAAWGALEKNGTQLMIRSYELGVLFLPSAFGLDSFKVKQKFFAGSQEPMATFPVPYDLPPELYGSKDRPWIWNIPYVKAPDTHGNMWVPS
#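 AlphaScreen read-out: signal falls as enzyme removes the 3' tyrosine-FITC from a 5'-biotinylated DNA oligo (15 nM, 5 min, RT). Enzyme was E. coli-made recombinant Tdp1 at 1 nM, exposed to compound for 15 min beforehand; beads 10 ug/ml, 10 min.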
# ClpP mod: qHTS Assay for Activators of ClpP; 340,000 compounds, 1.9% hits; AID 651965, 2013; purified B. subtilis ClpP, FRET peptide cleavage, 20 min; Potency, µM (series often up to 57.5 µM), inactives show at the highest dose activity change, negative = active; active = well fitted falling curve with a large enough effect; inconclusive = small, poorly fitted or top-dose-only effect; inactive = no such curve, though single readings can be large or run the other way; also: the source files actives as falling curves though it sought activators and does not explain the sign; nearly all actives have a fitted effect of over 65% in size
#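 FRET quenching reversal measured ClpP activation: 10 microg/mL B. subtilis ClpP at pH 8 with the FRET-FV decapeptide, read at 430 nm after 320 nm excitation. The 20-min minus 0-min signal was scaled between DMSO/no-enzyme wells and ADEP (5.8 microM final).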
# * = called active by the depositor; ? = inconclusive; · = no result shown; ! = not active in a repeat; [ ] = another dose, or the depositor's remark. Sampled rows, rich in hits. Any-hit rate of the full collection: about 17%. Unless noted, calls follow the shape of the dose curve; as a rule, active = well fitted curve in the direction sought with a large enough effect; inconclusive = small, poorly fitted or top-dose-only effect, or another doubt; inactive = no such curve, though single readings can be large; an effect the other way counts as inactive or inconclusive. Potency is read from the fitted curve at half-maximal effect.
SMILES,DT40 TDP1 CPT,DT40 TDP1 no CPT,TDP1 block,ClpP mod
Cc1c(NC(=O)C(C)OC(=O)/C=C/c2ccc3c(c2)OCO3)c(=O)n(-c2ccccc2)n1C (centres undefined),18%,-15%,8%,0%
Cc1nc2cc(-c3cccs3)[nH]n2c(=O)c1C,-20%,?,·,14µM*
O=C(Nc1ccc2c(c1)CCCN2C(=O)c1cccs1)c1cccc(F)c1,?,?,2%,-1%
CCCNC(=O)C1(C)CCCN(C(=O)c2cc3ccccc3s2)C1 (centres undefined),-18%,-28%,·,-1%
CCCCN(C(=O)c1cccc(S(=O)(=O)N2CCN(C)CC2)c1)c1c(N)n(CCC)c(=O)[nH]c1=O,5%,4%,-10%,-4%
CCOC(=O)c1cc(NC(=O)c2ccc(F)cc2)c(=O)n2c1oc1ccc(Cl)cc12,·,·,1%,1%
Cc1nc(N)[nH]c(=O)c1CCCNc1ccc(CCCCC2(CCl)OCCO2)cc1,18µM*,?,·,·
CCOC(=O)c1ccc(-n2c(C)nc3c(cnn3-c3ccccc3Cl)c2=O)cc1,-21%,-24%,-4%,-6%
CCCCC(=O)N/N=C/c1ccc(Sc2cccc3cccnc23)o1,?,23µM*,6%,?
CCOC(=O)C1CC(CN2C(=O)c3ccccc3C2=O)OC1=O (centres undefined),0%,-34%,·,·
O=C1C=CC2(OCCCO2)C(Br)=C1CO,·,·,-3%,·
CC(C)NS(=O)(=O)c1ccc2nc(NC(=O)c3cncc(Br)c3)sc2c1,?,?,5%,0%
COc1ccccc1CCC(=O)NCCCn1ccc2ccccc21,8%,?,6%,·
COc1cc2[nH]c(C(=O)N3CCc4ccccc4C3)cc2c(OC)c1OC,?,15µM*,3%,·
O=C(NCc1ccc(Cl)cc1)C(=O)NCC(c1ccc2c(c1)OCO2)N1CCOCC1 (centres undefined),?,?,5%,-1%
COc1ccccc1N1CCN(C(=O)c2ccc(Cl)c(S(=O)(=O)N3CCOCC3)c2)CC1,26µM*,?,-3%,-2%
Cc1ccc(-c2cc(N)n3nc(-c4ccc(C)cc4)cc3n2)cc1,?,?,3%,13µM*!
Cc1ccc(C)c(CSC2=NCCN2S(=O)(=O)c2ccccc2)c1,18µM*,16µM*,·,-8%
O=C(NCc1ccccc1)c1c[nH]c2ccc(S(=O)(=O)Nc3ccc4c(c3)OCCO4)cc2c1=O,-24%,-29%,2%,-11%
COc1cc(F)c(S(=O)(=O)N2CCOc3ccccc32)cc1OC,?,-24%,·,-3%
Clc1ccccc1CNCC1CCC(CNCc2ccccc2Cl)CC1 (centres undefined),3µM*,3µM*,-8%[56.1 µM],·
COc1ccc(N2CCN(C(CNC(=O)C(=O)NCc3cccnc3)c3cccnc3)CC2)cc1 (centres undefined),?,?,5%,-3%
CN(c1cccc(NC(=O)CCSc2ccccc2)c1)S(C)(=O)=O,-22%,-27%,2%,-1%
CCn1c(-c2ccccc2F)nc2cc(NC(C)=O)cc(C(=O)N(C)Cc3cn(C)nc3C)c21,24%[9.04 µM],-14%,·,·
O=C(O)c1cccc(N/N=C/c2cn(-c3ccccc3)nc2-c2cccs2)c1,-4%,4%,3%,·
SMILES,DT40 TDP1 CPT,DT40 TDP1 no CPT,TDP1 block,ClpP mod
Cc1ccc(Cl)cc1NC(c1ccc(F)cc1)c1nnc(-c2ccccc2)o1 (centres undefined),?,?,5%,-3%
O=c1[nH]cnc2scc(-c3ccc(Br)cc3)c12,-8%,?,5%,·
Cc1cc(-c2ccc(C)c(S(=O)(=O)NCC3CCN(Cc4cccc(F)c4)CC3)c2)on1,?,?,5%,-1%
O=C1c2ccccc2C(c2nnnn2-c2ccc3c(c2)OCCO3)N1Cc1cccs1 (centres undefined),?,?,·,-1%
COCCN(C(=O)COC(=O)C1CC1C)c1c(N)n(Cc2ccccc2)c(=O)[nH]c1=O (centres undefined),-10%,-26%,-4%,-4%
CCOC(=O)C1(CCCc2ccccc2)CCN(C(=O)COC)CC1,?,-5%,3%,0%
CC1=C(c2ccc(Cl)cc2)S(=O)(=O)NC1=NCCCN1CCN(c2cc(C)ccc2C)CC1,2.6µM*,5.2µM*,9%,-1%
CC1(C)C2CCC(CN)C1C2 (centres undefined),14%,2%,·,-1%
O=C(Nc1ccc(Cl)c(Cl)c1)OCCNC(=O)c1ccncc1,?,23µM*,3%,·
Cc1cccc2sc(N(CCCN(C)C)C(=O)CCc3ccccc3)nc12,26µM*,?,5%,2%
O=[N+]([O-])c1ccccc1SNc1ccccc1,-28%,-28%,·,-2%
COc1ccc(CN2C(=O)C(CC(=O)NCc3cccs3)CC(C(=O)N(C)C)=C2C)cc1 (centres undefined),-21%,-26%,·,-1%
Cc1cccc(-c2nc(C)c(CCNC(=O)C(=O)Nc3ccc(C)c(C)c3)s2)c1,·,·,-2%,0%
Cc1ccc(C)c(N2CCN(C(=O)c3cn(CC(C)C)c(=O)c4c3c3ccccc3n4C)CC2)c1,?,23µM*,0%,?
Cc1cc(C(=O)N/N=C/c2cccc(Cl)c2Cl)no1,-24%,-9%,5%,-1%
Cc1ccc(NS(=O)(=O)c2ccc3c(c2)[C@H]2C=CC[C@H]2[C@@H](c2ccc(F)cc2)N3)cc1C,8.2µM*,5.2µM*,·,-3%
COc1ccc(-c2nnc(SCC(=O)Nc3cccc(Cl)c3C)nc2-c2ccc(OC)cc2)cc1,?,10µM*,8%,0%
CCN(CC)S(=O)(=O)c1ccc(NC(=O)Nc2cccc(C(F)(F)F)c2)cc1,2.6µM*,2.6µM*,4%,-2%
Cc1ccc(CNC(=O)Cc2c(C)c3cc4c(C)coc4cc3oc2=O)cc1,-1%,-20%,7%,-14%
CCN(CC)c1ccc(C(=O)OCc2cc(=O)oc3cc(O)ccc23)cc1,?,16µM*,4%,32µM*
CCS(=O)(=O)N1CCN(C2CCC(c3ccccc3)CC2)CC1 (centres undefined),·,·,-7%,·
CCOC(=O)C1CCCN(S(=O)(=O)c2cc3c4c(c2)CCC(=O)N4CCC3)C1 (centres undefined),23µM*,21µM*,0%,-1%
O=C(OCC(=O)N1CCc2ccccc21)c1ccc[nH]c1=O,3%,1%,-2%,28µM*
O=C(CSc1nnc(-c2ccc(Cl)cc2Cl)n1C1CCCCC1)N1CCCC1,23µM*,21µM*,2%,1%
O=S(=O)(c1ccc(N2CCCC2)cc1)C(F)(F)F,?,12µM*,5%,-6%
Cn1nc(-c2ccncc2)nc2c(=O)n(C)c(=O)nc1-2,0.32µM*,0.35µM*,4%,2%
Cc1cccc(N2CCN(C(=O)C3CCCCC3)CC2)c1C,29µM*,18µM*,4%,-7%
COc1ccc(NC(=O)c2cccc(S(=O)(=O)N3CCCCCC3)c2)cc1,?,15µM*,·,·
C=C(C)[C@H]1CC[C@]2(C(=O)O)CC[C@]3(C)[C@@H](CC[C@H]4[C@@]5(C)CC[C@@H](O)C(C)(C)[C@@H]5CC[C@@]43C)[C@H]12,·,·,4%[56.1 µM],·

# Screening results (PubChem)
